# Experiments:
# Test in all cases: HT-SELEX; 20 mM HEPES pH 7, 140 mM KCl, 5 mM NaCl, 1 mM K2HPO4, 2 mM MgSO4, 100 uM EGTA, ZnSO4, 0.1% Tween20; room temperature, 1 h; high values mean tight binding
# Conditions in all cases: protein: ivt; tags: eGFP (N-terminal); dsDNA, one strand shown
# ZNF721 full-length = ZNF721 full-length (Homo sapiens, UniProt Q8TF20-2 1-923)
# Method in brief: (§1)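 A tagged transcription factor, either full-length or its DNA-binding-domain fragment, was made in HEK293 lysate or cell-free extract, immobilised on beads and incubated with a randomized 40-base DNA library for 1 h at room temperature in HEPES/KCl low-stringency buffer containing Tween20. Washed beads were heat-eluted, and the bound DNA was PCR-amplified over successive cycles and Illumina-sequenced at ~3 million 60 bp reads per sample. The binding signal is the relative k-mer count in selected reads, where a higher value means tighter binding.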
# ZNF721 DBD1 = ZNF721 DBD1 (Homo sapiens, UniProt Q8TF20-2 29-461)
# Method in brief: as §1
# ZNF721 DBD2 = ZNF721 DBD2 (Homo sapiens, UniProt Q8TF20-2 395-923)
# Method in brief: as §1
# Chain of ZNF721 DBD2 (Q8TF20 383-911): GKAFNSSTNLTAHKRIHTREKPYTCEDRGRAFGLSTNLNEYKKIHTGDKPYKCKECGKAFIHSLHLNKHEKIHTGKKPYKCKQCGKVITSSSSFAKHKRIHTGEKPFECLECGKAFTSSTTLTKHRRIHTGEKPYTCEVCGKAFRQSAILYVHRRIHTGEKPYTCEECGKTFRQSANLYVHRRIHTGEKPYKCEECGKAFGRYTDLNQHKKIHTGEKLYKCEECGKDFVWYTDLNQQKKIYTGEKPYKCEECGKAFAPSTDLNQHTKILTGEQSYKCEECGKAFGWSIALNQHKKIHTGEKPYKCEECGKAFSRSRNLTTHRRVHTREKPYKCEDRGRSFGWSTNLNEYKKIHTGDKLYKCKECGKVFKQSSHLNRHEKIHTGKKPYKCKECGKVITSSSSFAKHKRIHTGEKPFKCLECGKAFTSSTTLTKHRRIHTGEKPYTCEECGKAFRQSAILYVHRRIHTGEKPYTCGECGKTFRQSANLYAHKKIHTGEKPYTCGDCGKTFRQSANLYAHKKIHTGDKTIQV
# Chain of ZNF721 full-length (Q8TF20 other isoform, or with tags, fused parts or gaps): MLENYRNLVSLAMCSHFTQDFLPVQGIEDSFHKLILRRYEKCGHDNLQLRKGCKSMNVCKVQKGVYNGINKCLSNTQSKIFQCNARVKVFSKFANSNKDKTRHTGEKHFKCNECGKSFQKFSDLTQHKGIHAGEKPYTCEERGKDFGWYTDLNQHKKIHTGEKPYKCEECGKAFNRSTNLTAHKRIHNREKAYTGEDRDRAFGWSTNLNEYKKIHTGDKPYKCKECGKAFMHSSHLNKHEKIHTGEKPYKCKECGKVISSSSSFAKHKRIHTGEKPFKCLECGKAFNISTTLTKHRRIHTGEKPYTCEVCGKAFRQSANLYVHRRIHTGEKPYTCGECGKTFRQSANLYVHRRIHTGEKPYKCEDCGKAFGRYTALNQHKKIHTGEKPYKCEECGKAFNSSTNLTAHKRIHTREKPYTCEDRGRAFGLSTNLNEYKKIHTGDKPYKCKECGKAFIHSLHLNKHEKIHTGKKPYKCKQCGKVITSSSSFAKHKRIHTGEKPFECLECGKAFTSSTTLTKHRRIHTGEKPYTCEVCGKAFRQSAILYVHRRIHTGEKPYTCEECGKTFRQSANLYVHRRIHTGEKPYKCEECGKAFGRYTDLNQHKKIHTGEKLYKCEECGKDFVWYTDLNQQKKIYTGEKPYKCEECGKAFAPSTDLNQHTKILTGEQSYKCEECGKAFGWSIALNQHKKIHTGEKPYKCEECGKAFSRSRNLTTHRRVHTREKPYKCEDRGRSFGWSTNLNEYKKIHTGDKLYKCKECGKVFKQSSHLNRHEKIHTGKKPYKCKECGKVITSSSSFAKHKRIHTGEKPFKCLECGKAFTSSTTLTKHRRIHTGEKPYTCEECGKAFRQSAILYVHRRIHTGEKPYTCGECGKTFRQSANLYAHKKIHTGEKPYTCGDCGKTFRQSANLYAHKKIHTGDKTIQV
# Chain of ZNF721 DBD1 (Q8TF20 17-449): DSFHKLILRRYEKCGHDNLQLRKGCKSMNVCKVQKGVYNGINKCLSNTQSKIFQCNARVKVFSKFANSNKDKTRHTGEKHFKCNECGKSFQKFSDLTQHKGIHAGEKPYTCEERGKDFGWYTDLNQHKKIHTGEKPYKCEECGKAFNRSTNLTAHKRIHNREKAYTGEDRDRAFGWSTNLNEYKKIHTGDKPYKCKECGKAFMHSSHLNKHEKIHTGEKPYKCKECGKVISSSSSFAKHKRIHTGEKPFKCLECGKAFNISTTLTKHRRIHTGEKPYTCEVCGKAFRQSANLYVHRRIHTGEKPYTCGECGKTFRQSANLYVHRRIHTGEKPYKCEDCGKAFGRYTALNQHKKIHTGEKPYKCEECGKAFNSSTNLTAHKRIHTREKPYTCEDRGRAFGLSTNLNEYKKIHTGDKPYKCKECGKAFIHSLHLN
Sequence,binding signal (ZNF721 full-length),binding signal (ZNF721 DBD1),binding signal (ZNF721 DBD2)
CACGCCCACC,0.123 relative 10-mer count,0.00518 relative 10-mer count,0.00947 relative 10-mer count
ACACCCACCC,0.171 relative 10-mer count,0.0105 relative 10-mer count,0.00336 relative 10-mer count
ACCACCCCCC,0.211 relative 10-mer count,0.00771 relative 10-mer count,0.00288 relative 10-mer count
CACCCTACCC,0.107 relative 10-mer count,0.00408 relative 10-mer count,0.00491 relative 10-mer count
ACCCACCCCG,0.133 relative 10-mer count,0.00491 relative 10-mer count,0.00264 relative 10-mer count
ACGCCCACCC,0.129 relative 10-mer count,0.00486 relative 10-mer count,0.00587 relative 10-mer count
CCCCCACCAA,0.115 relative 10-mer count,0.00431 relative 10-mer count,0.00443 relative 10-mer count
CGCCACCCCC,0.212 relative 10-mer count,0.00706 relative 10-mer count,0.0024 relative 10-mer count
CCACACCCCC,0.201 relative 10-mer count,0.00738 relative 10-mer count,0.00276 relative 10-mer count
CCTTCCCCCC,0.104 relative 10-mer count,0.00472 relative 10-mer count,0.00264 relative 10-mer count
CTGCTTTTTC,0.202 relative 10-mer count,0.00491 relative 10-mer count,0.196 relative 10-mer count
CGCTTCTTTC,0.12 relative 10-mer count,0.081 relative 10-mer count,0.0018 relative 10-mer count
CACCCCACCG,0.124 relative 10-mer count,0.00459 relative 10-mer count,0.00372 relative 10-mer count
ACCCTCCCAC,0.119 relative 10-mer count,0.00734 relative 10-mer count,0.00587 relative 10-mer count
GAAAAAAACA,0.2 relative 10-mer count,0.00289 relative 10-mer count,0.165 relative 10-mer count
CCACCCCCCG,0.179 relative 10-mer count,0.00628 relative 10-mer count,0.0024 relative 10-mer count
GGGGGAGGGA,0.151 relative 10-mer count,0.00936 relative 10-mer count,0.00384 relative 10-mer count
CGCCCACCCA,0.147 relative 10-mer count,0.00449 relative 10-mer count,0.00216 relative 10-mer count
CCCGCCCCGC,0.154 relative 10-mer count,0.00518 relative 10-mer count,0.00144 relative 10-mer count
AGGATACCCT,0.106 relative 10-mer count,0.00527 relative 10-mer count,0.171 relative 10-mer count
CCTCCCCCCG,0.143 relative 10-mer count,0.00541 relative 10-mer count,0.00348 relative 10-mer count
AAAAAAAGAA,0.104 relative 10-mer count,0.00867 relative 10-mer count,0.0321 relative 10-mer count

Sequence,binding signal (ZNF721 full-length),binding signal (ZNF721 DBD1),binding signal (ZNF721 DBD2)
CCACCATCCC,0.162 relative 10-mer count,0.0055 relative 10-mer count,0.00443 relative 10-mer count
CCCACGACCC,0.107 relative 10-mer count,0.00564 relative 10-mer count,0.0018 relative 10-mer count
CACCCACACC,0.127 relative 10-mer count,0.0061 relative 10-mer count,0.00395 relative 10-mer count
CCCCCCCGCC,0.204 relative 10-mer count,0.00706 relative 10-mer count,0.00276 relative 10-mer count
CCTCCCTCCC,0.179 relative 10-mer count,0.00931 relative 10-mer count,0.00479 relative 10-mer count
CCCGACCCCA,0.112 relative 10-mer count,0.00399 relative 10-mer count,0.0012 relative 10-mer count
CCTCCCGCCC,0.161 relative 10-mer count,0.00656 relative 10-mer count,0.00264 relative 10-mer count
CTCCCCCCGC,0.114 relative 10-mer count,0.00468 relative 10-mer count,0.00144 relative 10-mer count
CCCACCCACA,0.171 relative 10-mer count,0.00688 relative 10-mer count,0.00959 relative 10-mer count
CCACCCCAAC,0.162 relative 10-mer count,0.00601 relative 10-mer count,0.00659 relative 10-mer count
GCCCCGCCCC,0.124 relative 10-mer count,0.00436 relative 10-mer count,0.00156 relative 10-mer count
CCCACCGTCC,0.105 relative 10-mer count,0.00449 relative 10-mer count,0.00395 relative 10-mer count
ACCCCCCGCC,0.137 relative 10-mer count,0.00555 relative 10-mer count,0.00384 relative 10-mer count
CACCCCACCC,0.31 relative 10-mer count,0.012 relative 10-mer count,0.0036 relative 10-mer count
CCCCGCCCCA,0.196 relative 10-mer count,0.0067 relative 10-mer count,0.00228 relative 10-mer count
CACACCACCC,0.142 relative 10-mer count,0.00573 relative 10-mer count,0.00527 relative 10-mer count
CCACCCACAC,0.152 relative 10-mer count,0.00734 relative 10-mer count,0.00635 relative 10-mer count
CAGGGGTGGG,0.103 relative 10-mer count,0.00482 relative 10-mer count,0.00419 relative 10-mer count
CCTCCCCGCC,0.138 relative 10-mer count,0.00697 relative 10-mer count,0.00923 relative 10-mer count
ACCCCCCACC,0.257 relative 10-mer count,0.0107 relative 10-mer count,0.00491 relative 10-mer count
ACCCCGCCCC,0.188 relative 10-mer count,0.00569 relative 10-mer count,0.00192 relative 10-mer count
CCCTCCCCCA,0.192 relative 10-mer count,0.00881 relative 10-mer count,0.00839 relative 10-mer count

Sequence,binding signal (ZNF721 full-length),binding signal (ZNF721 DBD1),binding signal (ZNF721 DBD2)
GCCACCCCCC,0.138 relative 10-mer count,0.00546 relative 10-mer count,0.00348 relative 10-mer count
CTCCCCACCC,0.198 relative 10-mer count,0.00936 relative 10-mer count,0.00395 relative 10-mer count
CCGCCCTCCC,0.148 relative 10-mer count,0.00642 relative 10-mer count,0.00252 relative 10-mer count
CCTCCACCCC,0.263 relative 10-mer count,0.0117 relative 10-mer count,0.00455 relative 10-mer count
CATCCCCACC,0.126 relative 10-mer count,0.0072 relative 10-mer count,0.0188 relative 10-mer count
AAAAGCTATC,0.233 relative 10-mer count,0.129 relative 10-mer count,0.00168 relative 10-mer count
CCCCCGCACC,0.146 relative 10-mer count,0.00527 relative 10-mer count,0.00419 relative 10-mer count
CACCGCCCCA,0.107 relative 10-mer count,0.00404 relative 10-mer count,0.0024 relative 10-mer count
AAAAGCGTAC,0.118 relative 10-mer count,0.0294 relative 10-mer count,0.0176 relative 10-mer count
CCACACCCAC,0.128 relative 10-mer count,0.00605 relative 10-mer count,0.00515 relative 10-mer count
CCCCCACCCG,0.174 relative 10-mer count,0.00587 relative 10-mer count,0.00384 relative 10-mer count
CTCCACCCCC,0.178 relative 10-mer count,0.00812 relative 10-mer count,0.00467 relative 10-mer count
CCCCATCCCC,0.231 relative 10-mer count,0.0083 relative 10-mer count,0.0036 relative 10-mer count
CCCCCGTCCC,0.173 relative 10-mer count,0.00642 relative 10-mer count,0.00252 relative 10-mer count
CCCGTCCCCC,0.187 relative 10-mer count,0.00771 relative 10-mer count,0.0018 relative 10-mer count
GGGTGGGGCA,0.104 relative 10-mer count,0.00344 relative 10-mer count,0.00216 relative 10-mer count
AAAGCGTACC,0.109 relative 10-mer count,0.0281 relative 10-mer count,0.0144 relative 10-mer count
CCACCCTACC,0.115 relative 10-mer count,0.00688 relative 10-mer count,0.00839 relative 10-mer count
AAAAGCAGCA,0.304 relative 10-mer count,0.00578 relative 10-mer count,0.296 relative 10-mer count
CCCCCCCCAC,0.257 relative 10-mer count,0.0089 relative 10-mer count,0.00539 relative 10-mer count
TCCCCACCCA,0.122 relative 10-mer count,0.00495 relative 10-mer count,0.00431 relative 10-mer count
AGCCCACCCC,0.12 relative 10-mer count,0.00583 relative 10-mer count,0.0209 relative 10-mer count
